# In PubChem BioAssay AID651820 (National Center for Advancing Translational Sciences (NCATS), 2012):
# Hit rate of the full screen: of about 340,000 compounds, about 12,000 (3.5%) were called active. Where a call stands in place of a potency, no number is given. Roughly 18% stayed inconclusive and do not appear here. Calls follow the shape of the dose curve; as a rule, active = well fitted inhibition curve with a large enough effect; inconclusive = small, poorly fitted or top-dose-only effect, or another doubt; inactive = no such curve, though single readings can be large or run the other way. The full list was thinned out, with actives kept by preference.
# Assay: qHTS Assay for Inhibitors of Hepatitis C Virus (HCV)
# Settings: Huh7.5.1 HCVcc-Cre infection, luciferase reporter, 44 h; series mostly up to 41.8 µM
# Outline: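 A cell-based infection assay in which seeded cells (1,000 per well) receive test compound after 4 h, are inoculated with HCVcc-Cre at approximately 0.5 moi, and are incubated 44 h before luminescence detection.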
# Potency is read from the fitted curve at half-maximal effect.
Compound,Potency,"activity change, negative = inhibition"
CCOc1cc(N2CCOCC2)c(OCC)cc1NC(=O)c1cc(C)nc2ccccc12,inactive,
O=C(Nc1ccc(NC(=O)c2ccc3c(c2)OCO3)cc1)c1cccc(Cl)c1,inactive,
CC(=O)N(Cc1cc(=O)[nH]c2ccccc12)c1ccc(C)cc1C,inactive,
CN(C)c1ccc(/C=N\S(=O)(=O)c2ccccc2)cc1,inactive,
COc1ccc(C(=O)NCc2ccccc2C)cc1S(=O)(=O)NC1CCCC1,inactive,
O=C(CCCCCCCC(=O)N1CCCCC1)N1CCCCC1,inactive,
CC(=O)NC12CC3CC(C1)CC(C(=O)N1CCN(S(=O)(=O)c4cccs4)CC1)(C3)C2,inactive,
COc1ccc(OC)c(/C=N/NC(=O)c2ccc[n+](CC(=O)c3ccccc3)c2)c1,inactive,
CC(C)(C)c1nc(NCC2CCCO2)c2nnn(Cc3ccccc3)c2n1 (stereo not given),inactive,
COc1cc(O)c2c(=O)c3c(O)c(O)ccc3oc2c1OC,inactive,
O=C(COC(=O)c1ccccn1)NNC(=O)c1ccc(Br)cc1,inactive,
CCc1ccccc1NC1c2ccccc2C(=O)N1c1cccnc1 (stereo not given),inactive,
CCN(c1ccccc1)S(=O)(=O)c1cc(C(=O)NCc2ccccn2)ccc1C,inactive,
OC(COc1ccccc1)Cn1cc(Br)cn1 (stereo not given),inactive,
CCN(CC(=O)Nc1ccccc1C(F)(F)F)C(=O)CSCc1c(C)noc1C,inactive,
CCOC(=O)C[C@H]1c2ccc(C(F)(F)F)cc2S(=O)(=O)N1c1ccccc1,inactive,
O=C(/C=C/NNC(=O)c1cccc(Br)c1)c1ccccc1,10 µM (active),
O=C(C(c1ccccc1)c1ccccc1)N1CCN(CC(O)COc2ccccc2)CC1 (stereo not given),inactive,
CC(C)N(Cc1ccccc1)C(=O)COC(=O)c1ccccc1SCC(=O)N1CCCC1,inactive,
CCNS(=O)(=O)c1ccc(CCC(=O)N2CCN(c3ccc(OC)cc3)CC2)cc1,inactive,
COc1ccc(NC(=O)N2CCC3(CC2)OCCO3)c(OC)c1,inactive,
Cc1ccc(NC(=O)CN(C)C(=O)Cn2nnc(-c3ccccc3)n2)cc1,inactive,
COc1ccc(NC(=O)CNc2cc(S(=O)(=O)N3CCOCC3)ccc2N2CCOCC2)c(OC)c1,inactive,
N#C/C(=C1/CCCN1)c1ccccn1,inactive,
CC1CCCCC1NC(=O)NC(=O)COC(=O)C1=NN(c2ccccc2)C(=O)CC1 (stereo not given),inactive,

Compound,Potency,"activity change, negative = inhibition"
CCN(CC)S(=O)(=O)c1ccc(CNC(=O)CN2C(=O)NC3(CCc4ccccc43)C2=O)cc1 (stereo not given),inactive,
CCOc1ccc(Br)cc1S(=O)(=O)N1CCC(C(=O)O)CC1,inactive,
C[C@H](CO)N1C[C@H](C)[C@@H](CN(C)S(=O)(=O)c2ccc(F)cc2)Oc2ccc(NC(=O)CCC(F)(F)F)cc2C1=O,inactive,
O=C(N/N=C/c1ccc([N+](=O)[O-])o1)c1cn(-c2ccccc2)nc1-c1ccc(F)cc1,inactive,
COc1ccc(S(=O)(=O)Nc2ccc3oc(C)c(C(C)=O)c3c2)cc1,7.94 µM (active),
COc1cccc(N2CCN(C(=O)C3CCCN(S(=O)(=O)c4cnc[nH]4)C3)CC2)c1 (stereo not given),inactive,
O=C(CCCOc1ccccc1)NNC(=O)c1ccc(Cl)cc1,inactive,
COC(C[C@@H]1O[C@@H]1C(=O)[C@H](C)OCc1ccccc1)OC,inactive,
CCc1c(Nc2ccccc2C)nc(N)[nH]c1=O,inactive,
CN(C)c1nc(N)nc(CSc2nnnn2-c2cccc3ccccc23)n1,3.16 µM (active),
CC1(C)O[C@@H]2[C@H](O1)[C@@H](COS(=O)(=O)O)O[C@H]2n1cnc2c(=O)[nH]cnc21,inactive,
CN(C)S(=O)(=O)c1cccc(NC(=O)COC(=O)c2cc(=O)[nH]c(=O)[nH]2)c1,inactive,
COc1ccccc1-n1c(SCC(=O)O)nc2sc3c(c2c1=O)CCC3,inactive,
CCc1cccc(NC(=S)N(CCN(C)C)C2CCN(C(C)C)CC2)c1,8.91 µM (active),
Cc1ccc(OCCOCCOc2ccc(Br)cc2/C=N\NC(=O)c2ccncc2)cc1,inactive,
CCOc1ccc(C(=O)Nc2ccc(S(=O)(=O)Nc3cc(C)on3)cc2)cc1,1.12 µM (active),
Cc1cc2nc3n(c2cc1C)CC1CC(C(=O)NCCC(C)C)N(C)C31 (stereo not given),inactive,
Cc1ccc(C(=O)NNC(=O)OC(C)(C)C)c(Cl)c1,inactive,
Nc1cc2c(cc1Br)-c1ccc(F)cc1C2=O,12.6 µM (active),
C=CC[n+]1c(-c2ccc(C)cc2)csc1NNC(=O)Nc1ccccc1,5.62 µM (active),
CC(=O)c1cccc(-c2ccc(CN3C(CC(C)C)C(=O)N(Cc4cn(CC5CCCCC5)nn4)CCS3(=O)=O)cc2)c1 (stereo not given),,-21% [at 8.37 µM] (inactive)
NC(=O)C1(N2CCCC2)CCN(Cc2ccccc2)CC1,inactive,
CCOCCCNCc1cc(Br)ccc1OCC,inactive,
Clc1ccc(N/N=C/c2cccs2)nn1,inactive,
COc1cccc(/C=N/Nc2ccc(Cl)nn2)c1,inactive,

Compound,Potency,"activity change, negative = inhibition"
COC(=O)c1cc(C(=O)CSc2nc(C)cc(C)n2)ccc1O,inactive,
N#Cc1ccc(C(=O)OCC(=O)NC(=O)NC2CCCCC2)cc1,inactive,
NCCN1CCN2C(=O)CN(C(=O)c3ccccc3)CC12 (stereo not given),inactive,
COc1ccc(CCNC(=O)C(=O)NCC2OCCN2S(=O)(=O)c2ccc(F)cc2)cc1OC (stereo not given),inactive,
O=C(NCc1ccncc1)C(=O)NCc1ccco1,inactive,
CC(C)(CNC(=O)c1ccc(Cl)c(S(=O)(=O)N2CCc3ccccc3C2)c1)N1CCOCC1,7.08 µM (active),
CC(C#N)OC(=O)c1cccnc1SCC(=O)Nc1ccc2c(c1)OCO2 (stereo not given),inactive,
CN(C)CCOCCOc1ccc(Cl)c2ccccc12,10 µM (active),
FC(F)(F)c1cccc(Nc2ncnc3ccccc23)c1,inactive,
CC(OC(=O)c1ccccc1NCCO)C(=O)Nc1ccnn1C(C)C (stereo not given),inactive,
Cc1ccccc1NC(=S)NNC(=O)c1cccc(Br)c1,inactive,
CN(C)CCCN(C(=O)c1ccc(S(=O)(=O)N2CCCCCC2)cc1)c1nc2cc3c(cc2s1)OCCO3,inactive,
Cc1cc(NC(=O)CSCC(=O)NC(C)c2ccccc2)no1 (stereo not given),inactive,
CN(c1ccccc1)S(=O)(=O)c1cc(C(=O)N2CCN(c3ncccn3)CC2)ccc1Cl,inactive,
Cc1cccn2c(=O)nc(SCC(=O)NCc3ccccc3Cl)nc12,,2.77% [at 8.37 µM] (inactive)
COc1ccc(Cl)cc1NS(=O)(=O)c1cccc(C(=O)NC2CCC(O)CC2)c1 (stereo not given),inactive,
N#CC(Cc1cc2ccccc2n1S(=O)(=O)c1ccccc1)OCc1ccccc1 (stereo not given),inactive,
CCCOc1ccc(C(=O)CCC(=O)OC(C)C(=O)Nc2ccc(NC(C)=O)cc2)cc1 (stereo not given),inactive,
C[C@@H]1CN([C@@H](C)CO)C(=O)c2cccc(NS(=O)(=O)c3ccc(F)cc3)c2O[C@H]1CN(C)C(=O)NC1CCCCC1,inactive,
O=C(CSc1nc2ccccc2c(=O)n1-c1ccc(F)cc1)NC1CC1,inactive,
CCOC(=O)C1=C(c2ccccc2)NC(=O)NC1c1cc(OCC)c(O)c([N+](=O)[O-])c1 (stereo not given),inactive,
O=C(NN=Cc1ccc(N2CCOCC2)cc1)c1cc2ccccc2cc1O,inactive,
NS(=O)(=O)c1ccc(CCNC(=O)COC(=O)COc2cccc(C(F)(F)F)c2)cc1,inactive,
COc1cc(CC(=O)Nc2nc(-c3ccc(F)c(F)c3)cs2)cc(OC)c1OC,10 µM (active),
OC(c1ccccc1)C(CN1CCOCC1)c1ccccc1 (stereo not given),12.6 µM (active),

Compound,Potency,"activity change, negative = inhibition"
COc1ccc(Sc2nc(-c3ccccc3)ncc2OC)cc1,inactive,
Cc1occc1-c1nnc(SCC(=O)NC2(C#N)CCCC2)n1C,inactive,
N#Cc1ccc(C(=O)Nc2nc(-c3cccs3)c(C(=O)C(F)(F)F)s2)cc1,11.2 µM (active),
Cn1cccc1C(=O)OCC(=O)NCCc1ccccc1,inactive,
C=CCn1c(=N)n(CC(O)COc2ccc(OC)cc2)c2ccccc21 (stereo not given),5.62 µM (active),
COc1ccccc1NC(=O)N1C[C@@H]2C[C@@H](C1)c1cccc(=O)n1C2,1 µM (active),
Cc1ccc(S(=O)(=O)N2CCOCC2)cc1C(=O)Nc1ccccc1N1CCCC1,inactive,
COc1cc(/C=N/O)cc(Br)c1OS(=O)(=O)c1ccc(C)cc1,inactive,
OC(Cn1c2ccccc2c2ccccc21)C[n+]1ccccc1 (stereo not given),inactive,
Cc1ccccc1C(=O)NC(=S)Nc1ccc(N2CCN(C(=O)c3ccccc3)CC2)cc1,11.2 µM (active),
CCOc1cc(N2CCOCC2)c(OCC)cc1NC(=O)C1=NN(c2cccc(C)c2)C(=O)CC1,inactive,
O=C(Nc1cc(-c2nn(CC(=O)N3CCCCC3)c(=O)c3ccccc23)ccc1N1CCOCC1)c1ccc(Cl)cc1,inactive,
C=CC[C@@H](CC(=O)NCCO)C(=O)N[C@H](C)COC(=O)[C@@H](CC=C)CC(=O)OC(C)(C)C,inactive,
O=[N+]([O-])c1ncc(Br)cc1Nc1ccccc1,inactive,
COc1ccc(CNc2nccs2)cc1,inactive,
COc1ccc(NC(=O)c2cnc(NS(=O)(=O)c3ccccc3)nc2)cc1,inactive,
CN1CCc2ccccc2C1Cc1ccccc1NC(=O)c1sc2ccccc2c1Cl (stereo not given),14.1 µM (active),
Cc1ccccc1CSCCNC(=O)c1ccc(Cl)c(S(=O)(=O)N2CCOCC2)c1,11.2 µM (active),
COC1=NC2=NCCN2C(OC)=N1,inactive,
Cc1cc(OCC(=O)NC2CCN(C)CC2)ccc1[N+](=O)[O-],inactive,
CCN(CC)S(=O)(=O)c1ccc2nc(COC(=O)c3n[nH]c4ccccc34)[nH]c2c1,12.6 µM (active),
CCOC(=O)c1ccccc1NC(=O)c1c(N)n(C)c(=O)[nH]c1=O,inactive,
COc1cccc(NC(=O)COC(=O)c2ccc3ccccc3n2)c1,inactive,
Cn1c(CN2CCOCC2)nc2cc(NC(=O)c3ccc(Cl)cc3)ccc21,2.82 µM (active),
O=[N+]([O-])c1ccc(N=NNc2ccc([N+](=O)[O-])cc2)cc1,inactive,
